Consider 38 compounds from PubChem BioAssay (EPA / NIEHS).

Results filed as inconclusive are left out. Active and inactive are the calls of the source. Rule for the calls: active = hit-call score of the fitted dose curve at least 0.9, where 1 is the maximum; inconclusive = response in the unintended direction; inactive = score below 0.9.

What is called AC50 is the concentration giving half of the maximal activity seen.

Chain of Oxysterols receptor LXR-alpha (Homo sapiens) (Q13133 whole entry, looked up, the tested form may be a part): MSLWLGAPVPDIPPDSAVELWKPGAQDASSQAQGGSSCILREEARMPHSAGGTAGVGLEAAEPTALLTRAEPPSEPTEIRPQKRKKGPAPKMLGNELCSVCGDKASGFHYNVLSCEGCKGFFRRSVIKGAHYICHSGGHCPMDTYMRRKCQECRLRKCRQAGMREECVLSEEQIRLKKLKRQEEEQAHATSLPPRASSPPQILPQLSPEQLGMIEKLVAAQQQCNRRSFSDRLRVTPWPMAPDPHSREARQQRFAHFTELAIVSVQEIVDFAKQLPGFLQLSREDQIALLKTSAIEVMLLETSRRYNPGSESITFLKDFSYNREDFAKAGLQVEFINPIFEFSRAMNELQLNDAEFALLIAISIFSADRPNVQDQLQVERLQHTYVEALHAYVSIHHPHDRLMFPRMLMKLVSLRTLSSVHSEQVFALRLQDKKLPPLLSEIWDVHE
Chain of Hepatocyte nuclear factor 4-alpha (Homo sapiens) (P41235 whole entry, looked up, the tested form may be a part): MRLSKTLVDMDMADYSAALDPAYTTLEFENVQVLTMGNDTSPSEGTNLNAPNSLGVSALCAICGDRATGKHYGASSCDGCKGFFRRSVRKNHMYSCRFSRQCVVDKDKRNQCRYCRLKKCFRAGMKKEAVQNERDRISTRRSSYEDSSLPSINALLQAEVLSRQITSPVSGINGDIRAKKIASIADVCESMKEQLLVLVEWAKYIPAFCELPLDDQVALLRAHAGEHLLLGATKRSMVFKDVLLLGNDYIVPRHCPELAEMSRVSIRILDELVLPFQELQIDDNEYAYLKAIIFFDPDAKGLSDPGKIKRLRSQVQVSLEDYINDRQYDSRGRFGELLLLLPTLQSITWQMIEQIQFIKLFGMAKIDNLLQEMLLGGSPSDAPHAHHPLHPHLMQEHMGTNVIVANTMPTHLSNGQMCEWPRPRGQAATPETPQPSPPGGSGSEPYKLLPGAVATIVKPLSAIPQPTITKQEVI

In one experiment the target is Glucocorticoid receptor (Homo sapiens) (UniProt P04150). Kind of experiment: ATG_GR_TRANS: Attagene TRANS-FACTORIAL HepG2 Assay for human Glucocorticoid Receptor (GR) (AID 2282978).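 Note: activators score as hits since higher reporter transcript over DMSO is fitted.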 To be noted: HepG2 Attagene TRANS GR reporter, mRNA transcription. A digest of the protocol: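 Transient MRTU transfection of HepG2 (GAL4-UAS reporters, exogenous NR-GAL4 chimeras), 24 h dosing. Readout: reporter transcript via RT-PCR + capillary electrophoresis fluorescence. Positive direction vs DMSO baseline.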
Chain of Glucocorticoid receptor (Homo sapiens) (P04150 whole entry, looked up, the tested form may be a part): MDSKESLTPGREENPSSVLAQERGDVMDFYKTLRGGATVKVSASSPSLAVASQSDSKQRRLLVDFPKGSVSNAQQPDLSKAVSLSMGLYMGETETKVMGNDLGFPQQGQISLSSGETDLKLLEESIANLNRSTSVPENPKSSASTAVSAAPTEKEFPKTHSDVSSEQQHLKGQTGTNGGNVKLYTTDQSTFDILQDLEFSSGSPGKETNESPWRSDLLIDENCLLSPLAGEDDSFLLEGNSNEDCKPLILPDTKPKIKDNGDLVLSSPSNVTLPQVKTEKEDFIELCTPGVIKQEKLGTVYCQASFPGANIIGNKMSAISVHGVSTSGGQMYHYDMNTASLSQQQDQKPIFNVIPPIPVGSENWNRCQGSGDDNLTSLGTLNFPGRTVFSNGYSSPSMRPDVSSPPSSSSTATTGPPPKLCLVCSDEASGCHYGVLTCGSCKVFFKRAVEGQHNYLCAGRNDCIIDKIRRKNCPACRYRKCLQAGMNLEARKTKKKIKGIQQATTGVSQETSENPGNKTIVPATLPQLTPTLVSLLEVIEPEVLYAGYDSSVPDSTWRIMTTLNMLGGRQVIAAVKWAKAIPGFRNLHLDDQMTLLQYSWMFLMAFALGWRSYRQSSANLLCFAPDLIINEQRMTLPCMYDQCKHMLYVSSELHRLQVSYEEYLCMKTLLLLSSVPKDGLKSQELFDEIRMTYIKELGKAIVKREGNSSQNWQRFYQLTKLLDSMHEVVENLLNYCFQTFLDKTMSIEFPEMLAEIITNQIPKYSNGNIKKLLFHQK
On to `Cc1cccc(C)c1[N+](=O)[O-]`, for which the compound was classed as inactive.

Regarding `CC(C)C[C@H]1C(=O)N2CCC[C@H]2[C@]2(O)O[C@](NC(=O)[C@@H]3C=C4c5cccc6[nH]c(Br)c(c56)C[C@H]4N(C)C3)(C(C)C)C(=O)N12`, the result was inactive.

On to `Nc1cccc(S(=O)(=O)c2cccc(N)c2)c1`, for which the compound was called inactive.

With `O=C(O)CCSCCC(=O)O`, the call was inactive.

Regarding `CC1(C)[C@H]2CC[C@]1(C)[C@H](O)C2`, the outcome was inactive.

Turning to `Cc1ccc2n[nH]nc2c1`, the compound was classed as inactive.

On to `CC(c1cc2ccccc2s1)N(O)C(N)=O` (stereo unspecified), for which the concentration at half-maximal activity (AC50) is 100 µM (active).

Regarding `CC1(C)[C@@H]2CC[C@@]1(C)[C@H](O)C2`, the call was inactive.

`O=C1CCCCCCCCCCCCCCO1`: the compound was called inactive.

Consider `CCC(C)(O)CCC=C(C)C` (stereo unspecified), for which the compound was classed as inactive.

`N#Cc1ccc(CC(=NNC(=O)Nc2ccc(OC(F)(F)F)cc2)c2cccc(C(F)(F)F)c2)cc1`: the outcome was inactive.

Take `Cc1ccc(C(C)C)cc1O`: the compound was classed as inactive.

For `Nc1cc([N+](=O)[O-])ccc1O`, the result was inactive.

On to `O=C(O)c1cn(-c2ccc(F)cc2)c2cc(N3CCNCC3)c(F)cc2c1=O`, for which the outcome was inactive.

As for `S=C(S)NCCNC(=S)S`, the result was inactive.

With `N#Cc1ccccc1`, the compound was classed as inactive.

On to `CCCCC(CC)COC(=O)/C=C\C(=O)OCC(CC)CCCC` (stereo unspecified), for which the outcome was inactive.

As for `CCCCCCC#CC(=O)OC`, the outcome was inactive.

On to `O=Cc1ccc(F)cc1`, for which the outcome was inactive.

In the case of `CCCCCCOC(=O)CCCCC`, the call was inactive.

Take `C=CC(=O)OCC(O)COc1ccccc1` (stereo unspecified): the result was inactive.

Take `FC1(F)C(F)(F)C(F)(F)C2(F)C(F)(C1(F)F)C(F)(F)C(F)(F)C1(F)C(F)(F)C(F)(F)C(F)(F)C(F)(F)C12F` (stereo unspecified): the call was inactive.

Turning to `NC(N)=NC(=O)c1nc(Cl)c(N)nc1N`, the call was inactive.

`CC(C=O)Cc1ccc(C(C)C)cc1` (stereo unspecified): the outcome was inactive.

As to `COc1ccnc(CS(=O)c2nc3cc(OC(F)F)ccc3[nH]2)c1OC` (stereo unspecified), the compound was called inactive.

For the compound `O=[N+]([O-])c1ccc(C=Cc2ccc([N+](=O)[O-])cc2S(=O)(=O)O)c(S(=O)(=O)O)c1`, the call was inactive.

For the compound `Cc1cccc(Nc2ccccc2C(=O)O)c1C`, the call was inactive.

Take `CCCCC(CC)COCCC#N` (stereo unspecified): the result was inactive.

Regarding `O=C(O)c1ccc([N+](=O)[O-])cc1`, the compound was classed as inactive.

With `Cc1cc(C2(c3cc(C)c(O)cc3C)OS(=O)(=O)c3ccccc32)c(C)cc1O`, the outcome was inactive.

Take `CC(=O)C(C)=O`: the result was inactive.

In the case of `CC1(C)[C@H](C(=O)OCc2cccc(Oc3ccccc3)c2)[C@@H]1C=C(Cl)Cl`, the result was inactive.

Consider `CO[Si](C)(OC)c1ccccc1`, for which the result was inactive.

`Nc1ccc(F)c([N+](=O)[O-])c1`: the outcome was inactive.

For the next experiment, the target named is Bile acid receptor (Homo sapiens) (UniProt Q96RI1). Kind of experiment: ATG_FXR_TRANS: Attagene TRANS-FACTORIAL HepG2 Assay for Farnesoid X Receptor (FXR) (AID 2282979).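 Note: hits raise reporter mRNA above DMSO so AC50 marks FXR activation.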 To be noted: HepG2 Attagene TRANS FXR-GAL4 reporter transcription. In outline: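 Transient transfection of HepG2 with multiplexed GAL4-UAS reporter units; exogenous FXR-GAL4 chimera. Dose 24 h → TriZol RNA → oligo(dT) RT → PCR, 6-FAM primer extension, HpaI cut → CE. Gain vs DMSO.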
Chain of Bile acid receptor (Homo sapiens) (Q96RI1 whole entry, looked up, the tested form may be a part): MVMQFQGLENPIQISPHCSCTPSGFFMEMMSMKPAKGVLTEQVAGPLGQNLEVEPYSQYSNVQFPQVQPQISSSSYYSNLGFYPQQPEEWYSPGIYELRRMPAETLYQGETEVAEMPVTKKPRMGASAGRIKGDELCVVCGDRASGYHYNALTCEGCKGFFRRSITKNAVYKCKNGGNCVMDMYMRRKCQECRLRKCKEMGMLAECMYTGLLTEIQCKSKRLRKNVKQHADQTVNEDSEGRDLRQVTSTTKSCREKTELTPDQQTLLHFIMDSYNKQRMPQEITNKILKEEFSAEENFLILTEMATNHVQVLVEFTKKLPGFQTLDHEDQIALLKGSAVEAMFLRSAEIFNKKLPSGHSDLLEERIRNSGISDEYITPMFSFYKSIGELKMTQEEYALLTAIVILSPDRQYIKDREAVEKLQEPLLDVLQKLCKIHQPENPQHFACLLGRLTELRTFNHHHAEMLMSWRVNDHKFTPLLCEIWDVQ
`O=Nc1ccc(Nc2ccccc2)cc1`: the result was inactive.

With `O=C1c2ccccc2C(=O)N1SC1CCCCC1`, the result was inactive.

As for `COC(=O)c1ccc(C)cc1`, the result was inactive.

As to `Cc1c(N(C)C)c(=O)n(-c2ccccc2)n1C`, the result was inactive.

The next experiment addresses Oxysterols receptor LXR-alpha (Homo sapiens) (UniProt Q13133). Kind of experiment: ATG_LXRa_TRANS: Attagene TRANS-FACTORIAL HepG2 Assay for human Liver X Receptor alpha (LXRa) (AID 2282980). Conditions: HepG2 Attagene TRANS reporter, LXRa transactivation. A digest of the protocol: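 Transfect HepG2 with GAL4-UAS multiplex reporter constructs (TRANS format, chimeric receptor-GAL4); treat 24 h; extract RNA, reverse-transcribe, PCR-amplify, FAM-label, HpaI-digest; resolve fragments by capillary electrophoresis. Upward response vs DMSO.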
For `O=Nc1ccc(Nc2ccccc2)cc1`, the compound was classed as inactive.

Consider `O=C1c2ccccc2C(=O)N1SC1CCCCC1`, for which the outcome was inactive.

`COC(=O)c1ccc(C)cc1`: the call was inactive.

`Cc1c(N(C)C)c(=O)n(-c2ccccc2)n1C`: the outcome was inactive.

In a further experiment the target is Oxysterols receptor LXR-beta (Homo sapiens) (UniProt P55055). Kind of experiment: ATG_LXRb_TRANS: Attagene TRANS-FACTORIAL HepG2 Assay for human Liver X Receptor beta (LXRb) (AID 2282981). Conditions: HepG2 Attagene TRANS GAL4-LXRb reporter, mRNA. In outline: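 After 24 h chemical treatment of transfected HepG2 cells carrying exogenous NR-Gal4 chimeras, reporter mRNA was quantified by fluorescent RT-PCR and capillary electrophoresis; activity taken as increase over DMSO controls.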
Chain of Oxysterols receptor LXR-beta (Homo sapiens) (P55055 whole entry, looked up, the tested form may be a part): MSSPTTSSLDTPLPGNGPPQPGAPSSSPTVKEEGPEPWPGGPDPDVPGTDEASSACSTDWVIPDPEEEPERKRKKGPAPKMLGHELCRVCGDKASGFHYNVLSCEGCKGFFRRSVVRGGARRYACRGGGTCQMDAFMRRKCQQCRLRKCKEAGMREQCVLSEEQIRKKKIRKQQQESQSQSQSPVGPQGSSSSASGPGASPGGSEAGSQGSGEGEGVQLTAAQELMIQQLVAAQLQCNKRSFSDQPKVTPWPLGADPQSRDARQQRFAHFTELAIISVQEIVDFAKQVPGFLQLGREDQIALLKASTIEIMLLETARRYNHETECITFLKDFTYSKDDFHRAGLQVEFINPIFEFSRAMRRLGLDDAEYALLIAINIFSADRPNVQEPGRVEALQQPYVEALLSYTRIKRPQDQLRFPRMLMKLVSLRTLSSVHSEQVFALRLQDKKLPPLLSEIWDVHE
For `O=Nc1ccc(Nc2ccccc2)cc1`, the call was inactive.

With `O=C(O)CCSCCC(=O)O`, the call was inactive.

For the compound `CC(c1cc2ccccc2s1)N(O)C(N)=O` (stereo unspecified), the compound was classed as inactive.

As for `O=C1c2ccccc2C(=O)N1SC1CCCCC1`, the compound was called inactive.

Regarding `N#Cc1ccc(CC(=NNC(=O)Nc2ccc(OC(F)(F)F)cc2)c2cccc(C(F)(F)F)c2)cc1`, the outcome was inactive.

With `O=Cc1ccc(F)cc1`, the result was inactive.

In the case of `C=CC(=O)OCC(O)COc1ccccc1` (stereo unspecified), the compound was called inactive.

Consider `NC(N)=NC(=O)c1nc(Cl)c(N)nc1N`, for which the call was inactive.

Take `COC(=O)c1ccc(C)cc1`: the result was inactive.

For the compound `CC(=O)C(C)=O`, the call was inactive.

On to `CC1(C)[C@H](C(=O)OCc2cccc(Oc3ccccc3)c2)[C@@H]1C=C(Cl)Cl`, for which the outcome was inactive.

On to `Cc1c(N(C)C)c(=O)n(-c2ccccc2)n1C`, for which the compound was classed as inactive.

Regarding `Nc1ccc(F)c([N+](=O)[O-])c1`, the outcome was inactive.

Another experiment has as its target Hepatocyte nuclear factor 4-alpha (Homo sapiens) (UniProt P41235). Kind of experiment: ATG_HNF4a_TRANS: Attagene TRANS-FACTORIAL HepG2 Assay for human Hepatocyte Nuclear Factor 4 alpha (HNF4a) (AID 2282982). Conditions: HepG2 HNF4a transactivation reporter, mRNA readout. In outline: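 Activity of an exogenous HNF4a–Gal4 fusion scored as induced GAL4-UAS reporter transcripts after 24 h chemical exposure of transfected human HepG2 cells. Read-out via RT-PCR with 6-FAM labelling and capillary electrophoresis; rise over DMSO baseline.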
For the compound `Cc1cccc(C)c1[N+](=O)[O-]`, the compound was classed as inactive.

For the compound `O=Nc1ccc(Nc2ccccc2)cc1`, the call was inactive.

`Nc1cccc(S(=O)(=O)c2cccc(N)c2)c1`: the compound was called inactive.

`O=C(O)CCSCCC(=O)O`: the call was inactive.

With `O=C1c2ccccc2C(=O)N1SC1CCCCC1`, the outcome was inactive.

As for `Cc1ccc(C(C)C)cc1O`, the call was inactive.

As to `Nc1cc([N+](=O)[O-])ccc1O`, the compound was called inactive.

Turning to `N#Cc1ccccc1`, the result was inactive.

`CCCCCCC#CC(=O)OC`: the call was inactive.

As for `CCCCCCOC(=O)CCCCC`, the compound was called inactive.

As to `C=CC(=O)OCC(O)COc1ccccc1` (stereo unspecified), the outcome was inactive.

`FC1(F)C(F)(F)C(F)(F)C2(F)C(F)(C1(F)F)C(F)(F)C(F)(F)C1(F)C(F)(F)C(F)(F)C(F)(F)C(F)(F)C12F` (stereo unspecified): the compound was called inactive.

Consider `CC(C=O)Cc1ccc(C(C)C)cc1` (stereo unspecified), for which the outcome was inactive.

Take `COC(=O)c1ccc(C)cc1`: the outcome was inactive.

Regarding `O=[N+]([O-])c1ccc(C=Cc2ccc([N+](=O)[O-])cc2S(=O)(=O)O)c(S(=O)(=O)O)c1`, the call was inactive.

As to `Cc1cccc(Nc2ccccc2C(=O)O)c1C`, the result was inactive.

Take `O=C(O)c1ccc([N+](=O)[O-])cc1`: the outcome was inactive.

`Cc1cc(C2(c3cc(C)c(O)cc3C)OS(=O)(=O)c3ccccc32)c(C)cc1O`: the outcome was inactive.

For the compound `CC(=O)C(C)=O`, the compound was classed as inactive.

`CC1(C)[C@H](C(=O)OCc2cccc(Oc3ccccc3)c2)[C@@H]1C=C(Cl)Cl`: the compound was classed as inactive.

In the case of `Nc1ccc(F)c([N+](=O)[O-])c1`, the outcome was inactive.
